PubChem BioAssay AID1159580 (chemical genetic matrix, 2015)
Values joined by “and” are separate entries in the source; they are usually repeats but may differ in a detail not shown here. Equal entries are not always repeated. Among all 5,500 compounds or so, about 2,000 (36%) were called active. About 18% were inconclusive and are not listed. Cut-off read from the data, not from the text of the source: active = normalized growth mostly below about 0.91 (no sharp cut-off); inconclusive = no clear call, values can overlap the other calls; inactive = mostly above about 0.92. The list shows a part of the results.

Experiment: chemical genetic growth profiling, strain panel (AID 1159580);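 note: tested at 20 µM; growth read once vehicle control cultures reached saturation at 30 °C; 1 = growth at the plate median or of vehicle wells; lower values mean less growth of the strain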
Details: growth OD

Measured: normalized growth

CN(C)c1ccc(O)c2c1C[C@H]1C[C@H]3[C@H](N(C)C)C(=O)C(C(N)=O)=C(O)[C@@]3(O)C(=O)C1=C2O
inactive: S. cerevisiae deletion strains, locus YAL013W, strain DEP1, stronger effect = lower value 0.988 | S. cerevisiae deletion strains, locus YBR021W, strain FUR4, stronger effect = lower value 0.915 | S. cerevisiae deletion strains, locus YBR229C, strain ROT2, stronger effect = lower value 0.947 | S. cerevisiae deletion strains, locus YCL029C, strain bik1, stronger effect = lower value 0.992 | S. cerevisiae deletion strains, locus YDL035C, strain GPR1, stronger effect = lower value 0.963 | S. cerevisiae deletion strains, locus YDL074C, strain BRE1, stronger effect = lower value 1 | S. cerevisiae deletion strains, locus YDL101C, strain DUN1, stronger effect = lower value 0.969 | S. cerevisiae deletion strains, locus YDL134C, strain PPH21, stronger effect = lower value 0.976 | S. cerevisiae deletion strains, locus YDL185W, strain tfp1, stronger effect = lower value 0.983 | S. cerevisiae deletion strains, locus YDL192W, strain arf1, stronger effect = lower value 0.962 | S. cerevisiae deletion strains, locus YDR101C, strain arx1, stronger effect = lower value 1 | S. cerevisiae deletion strains, locus YDR150W, strain NUM1, stronger effect = lower value 0.975 | S. cerevisiae deletion strains, locus YDR162C, strain NBP2, stronger effect = lower value 0.964 | S. cerevisiae deletion strains, locus YDR318W, strain mcm21, stronger effect = lower value 0.996 | S. cerevisiae deletion strains, locus YDR388W, stronger effect = lower value 0.997 | S. cerevisiae deletion strains, locus YDR502C, strain sam2, stronger effect = lower value 0.986 | S. cerevisiae deletion strains, locus YEL061C, strain CIN8, stronger effect = lower value 0.984 | S. cerevisiae deletion strains, locus YER110C, stronger effect = lower value 0.974 | S. cerevisiae deletion strains, locus YER155C, strain BEM2, stronger effect = lower value 1.03 | S. cerevisiae deletion strains, locus YER167W, strain BCK2, stronger effect = lower value 0.984 | S. cerevisiae deletion strains, locus YGL078C, strain dbp3, stronger effect = lower value 0.974 | S. cerevisiae deletion strains, locus YGL086W, strain mad1, stronger effect = lower value 0.98 | S. cerevisiae deletion strains, locus YGL248W, strain PDE1, stronger effect = lower value 0.974 | S. cerevisiae deletion strains, locus YGR078C, strain PAC10, stronger effect = lower value 0.966 | S. cerevisiae deletion strains, locus YGR135W, strain pre9, stronger effect = lower value 0.974 | S. cerevisiae deletion strains, locus YGR229C, strain SMI1, stronger effect = lower value 0.987 | S. cerevisiae deletion strains, locus YGR252W, strain gcn5, stronger effect = lower value 0.802 | S. cerevisiae deletion strains, locus YHR030C, strain SLT2, stronger effect = lower value 0.992 | S. cerevisiae deletion strains, locus YHR079C, strain IRE1 (second series), stronger effect = lower value 1 | S. cerevisiae deletion strains, locus YHR079C, strain IRE1, stronger effect = lower value 1.01 | S. cerevisiae deletion strains, locus YHR094C, strain hxt1, stronger effect = lower value 1.01 | S. cerevisiae deletion strains, locus YHR129C, strain ARP1, stronger effect = lower value 0.99 | S. cerevisiae deletion strains, locus YHR200W, strain rpn10, stronger effect = lower value 0.989 | S. cerevisiae deletion strains, locus YIL066C, strain RNR3, stronger effect = lower value 0.96 | S. cerevisiae deletion strains, locus YIL073C, strain SPO22, stronger effect = lower value 0.959 | S. cerevisiae deletion strains, locus YIL125W, strain kgd1, stronger effect = lower value 0.979 | S. cerevisiae deletion strains, locus YIR030C, strain dcg1, stronger effect = lower value 0.987 | S. cerevisiae deletion strains, locus YJL095W, strain BCK1, stronger effect = lower value 0.986 and 0.993 | S. cerevisiae deletion strains, locus YJL134W, strain LCB3, stronger effect = lower value 0.981 | S. cerevisiae deletion strains, locus YJL168C, strain set2, stronger effect = lower value 0.995 | S. cerevisiae deletion strains, locus YJL187C, strain SWE1 (second series), stronger effect = lower value 0.966 | S. cerevisiae deletion strains, locus YJR043C, strain POL32, stronger effect = lower value 0.992 | S. cerevisiae deletion strains, locus YJR066W, strain TOR1, stronger effect = lower value 0.941 | S. cerevisiae deletion strains, locus YJR075W, strain HOC1, stronger effect = lower value 1 | S. cerevisiae deletion strains, locus YKL009W, strain mrt4, stronger effect = lower value 0.974 | S. cerevisiae deletion strains, locus YKL068W, stronger effect = lower value 0.995 | S. cerevisiae deletion strains, locus YKL085W, strain MDH1 (second series), stronger effect = lower value 0.982 | S. cerevisiae deletion strains, locus YKL085W, strain MDH1, stronger effect = lower value 0.982 | S. cerevisiae deletion strains, locus YKL190W, strain CNB1, stronger effect = lower value 0.998 | S. cerevisiae deletion strains, locus YKR001C, strain vps1, stronger effect = lower value 0.966 | S. cerevisiae deletion strains, locus YLR039C, strain RIC1, stronger effect = lower value 0.937 | S. cerevisiae deletion strains, locus YLR058C, strain SHM2, stronger effect = lower value 0.957 | S. cerevisiae deletion strains, locus YLR102C, strain apc9, stronger effect = lower value 0.989 | S. cerevisiae deletion strains, locus YLR113W, strain HOG1, stronger effect = lower value 1.01 | S. cerevisiae deletion strains, locus YLR262C, strain YPT6, stronger effect = lower value 0.895 | S. cerevisiae deletion strains, locus YLR268W, strain sec22, stronger effect = lower value 1.04 | S. cerevisiae deletion strains, locus YLR330W, strain CHS5, stronger effect = lower value 0.989 | S. cerevisiae deletion strains, locus YLR342W, strain FKS1 (second series), stronger effect = lower value 0.851 | S. cerevisiae deletion strains, locus YLR371W, strain rom2, stronger effect = lower value 0.98 | S. cerevisiae deletion strains, locus YLR418C, strain cdc73, stronger effect = lower value 0.909 | S. cerevisiae deletion strains, locus YML016C, strain PPZ1, stronger effect = lower value 0.974 | S. cerevisiae deletion strains, locus YML032C, strain rad52, stronger effect = lower value 1 | S. cerevisiae deletion strains, locus YML124C, strain tub3, stronger effect = lower value 0.991 | S. cerevisiae deletion strains, locus YMR078C, strain ctf18, stronger effect = lower value 0.993 | S. cerevisiae deletion strains, locus YMR223W, strain ubp8, stronger effect = lower value 0.934 | S. cerevisiae deletion strains, locus YMR263W, strain SAP30, stronger effect = lower value 0.991 | S. cerevisiae deletion strains, locus YMR307W, strain GAS1, stronger effect = lower value 0.879 | S. cerevisiae deletion strains, locus YNL067W, strain RPL9B, stronger effect = lower value 1 | S. cerevisiae deletion strains, locus YNL128W, strain TEP1, stronger effect = lower value 0.922 | S. cerevisiae deletion strains, locus YNL153C, strain GIM3, stronger effect = lower value 0.985 | S. cerevisiae deletion strains, locus YNL183C, strain NPR1, stronger effect = lower value 0.968 | S. cerevisiae deletion strains, locus YNL233W, strain BNI4, stronger effect = lower value 1 | S. cerevisiae deletion strains, locus YNL250W, strain rad50, stronger effect = lower value 0.975 | S. cerevisiae deletion strains, locus YNL271C, strain bni1, stronger effect = lower value 0.989 | S. cerevisiae deletion strains, locus YNL298W, strain CLA4, stronger effect = lower value 0.987 | S. cerevisiae deletion strains, locus YNL307C, strain MCK1, stronger effect = lower value 0.997 | S. cerevisiae deletion strains, locus YNL322C, strain KRE1, stronger effect = lower value 0.993 | S. cerevisiae deletion strains, locus YNR052C, strain pop2, stronger effect = lower value 0.978 | S. cerevisiae deletion strains, locus YOL006C, strain TOP1, stronger effect = lower value 0.887 | S. cerevisiae deletion strains, locus YOL012C, strain htz1 0.571 | S. cerevisiae deletion strains, locus YOL147C, strain pex11, stronger effect = lower value 0.994 | S. cerevisiae deletion strains, locus YOR061W, strain CKA2, stronger effect = lower value 0.967 | S. cerevisiae deletion strains, locus YOR069W, strain VPS5, stronger effect = lower value 0.985 | S. cerevisiae deletion strains, locus YOR136W, strain idh2, stronger effect = lower value 0.978 | S. cerevisiae deletion strains, locus YOR144C, strain elg1, stronger effect = lower value 0.996 | S. cerevisiae deletion strains, locus YOR184W, strain ser1, stronger effect = lower value 0.985 | S. cerevisiae deletion strains, locus YOR231W, strain MKK1, stronger effect = lower value 1.01 | S. cerevisiae deletion strains, locus YOR316C, strain cot1, stronger effect = lower value 0.998 | S. cerevisiae deletion strains, locus YPL055C, strain LGE1, stronger effect = lower value 0.958 | S. cerevisiae deletion strains, locus YPL241C, strain CIN2, stronger effect = lower value 0.981 | S. cerevisiae deletion strains, locus YPL256C, strain CLN2, stronger effect = lower value 1.01 | S. cerevisiae deletion strains, locus YPR119W, strain clb2, stronger effect = lower value 0.996 | S. cerevisiae deletion strains, locus YPR141C, strain kar3, stronger effect = lower value 0.997 | S. cerevisiae deletion strains, locus YPR163C, strain tif3, stronger effect = lower value 0.99 | S. cerevisiae deletion strains, locus YPR167C, strain met16, stronger effect = lower value 1 | S. cerevisiae deletion strains, strain wtn01, stronger effect = lower value 1.02 | S. cerevisiae strains, strain wild type, stronger effect = lower value 0.981
